We go through 14 compounds from PubChem BioAssay.

Active and inactive are the calls of the source.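 Rule for the calls, unless noted: active = inhibition above 20% together with a positive visual image hit; inconclusive = visual image hit but inhibition not above 20%; inactive = no visual image hit.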

Experiment [1] in a line: inhibitors of TNFa-induced NFkB p65 translocation, primary screen, imaging, HUVEC, MLSMR starter and 10KST1 sets (AID 438).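 For inhibition: signal is the nuclear over cytoplasmic p65 intensity ratio per well.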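 Note: compound added about 3h40 before a 20 min TNFalpha stimulation.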 To be noted: HUVEC TNFa-induced p65 nuclear translocation; cell count: measured here: nuclei count (cytotoxicity indicator), at 2.08 µM; inhibition: at 2 µM, stronger effect = higher value, 0% TNFa-plus-vehicle, 100% no-TNFa wells.
Experiment [2] in a line: reduction of polyQ htt aggregates in cells – imaging, exon1htt(103Q)mCFP cells, high-content imaging, primary screen (AID 483;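 active = visual image review flags a hit and inhibition of aggregation exceeds 20%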;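 note: compound exposure lasted 3 days before fixation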;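 for nuclei count: percent of the per-plate median nuclei count of sample wells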). To be noted: exon1htt(103Q)mCFP cell line, aggregate imaging, at 2 µM; inhibition of aggregation: stronger effect = higher value; nuclei count: measured here: cell count, toxicity.
Experiment [3] can be described thus: endothelial E-selectin expression blockers – imaging, HUVEC, immunofluorescence, MLSMR starter and 10KST1 sets, primary screen (AID 487;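 active = visually confirmed hit in the image check and inhibition above 20%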;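 for inhibition: signal is fraction of cell area covered by stained E-selectin grains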;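 for nuclei count: 100% = median nuclei count of all wells on the same plate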). To be noted: HUVEC TNFalpha-induced E-selectin immunofluorescence imaging, at 2 µM; inhibition: stronger effect = higher value; nuclei count: measured here: cell number, toxicity.
Experiment [4] has as its target Voltage-gated potassium channel subunit beta-2 (Rattus norvegicus) (UniProt P62483). Description: inhibitors of rat Kvbeta2 reductase activity – biochemical, NADPH fluorescence, primary screen (AID 622;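 active = fluorescence slope higher than the sample average by over 3 SD, cut at about -0.22 in these data, passing the limit was not always enough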;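 note: slope of raw intensity against log time taken from 70 to 1610 s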). To be noted: recombinant KvBeta, 4-cyanobenzaldehyde reduction, at 10 µM, stronger effect = higher value.
Experiment [5] has the same target. Description: enhancers of rat Kvbeta2 NADPH turnover – biochemical, NADPH fluorescence, primary screen (AID 623;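 active = NADPH fluorescence slope more negative than the mean of all samples by about 3 SD, 99.7% confidence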;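 note: fluorescence intensity change per second fitted from 20 to 320 s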). To be noted: Recombinant KvBeta, NADPH fluorescence decrease slope, 10 min; at 10 µM; stronger effect = lower value.
Experiment [6] deals with Alpha-2C adrenergic receptor (Homo sapiens) (UniProt P18825). As to the kind of experiment: compounds altering alpha2C-coupled GIRK flux – cell-based, HEK293 alpha2C/GIRK1/2, thallium flux, primary screen (AID 624;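 active = fluorescence slope after compound addition differing from the mean of all screened samples at 99.7% confidence, in either direction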;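 note: slope of fluorescence ratio to pre-addition baseline per second over 15 to 24 s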). To be noted: thallium flux BTC fluorescence, at 10 µM, actives lie on both sides.
The nature of experiment [7]: blockers of RIG-like receptor reporter activation – cell-based, Sendai virus stimulus, luciferase, 10K MLSCN set, TLR/RLR signaling modifier project, primary screen (AID 602276;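 active = inhibition at or above 50% at 10 µM; inactive = inhibition below 50%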;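 note: firefly luciferase from ISG56 promoter only with Renilla not read in this screen; 0% = Sendai virus plus DMSO and 100% = medium plus DMSO without virus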). To be noted: HEK293 RL24 IRF3 luciferase reporter, at 10 µM, stronger effect = higher value. For orientation: In a reporter assay the amount or activity of a reporter protein is the signal.
The nature of experiment [8]: TLR3 IRF3 reporter activation blockers – cell-based, poly I:C stimulus, luciferase, 10K MLSCN set, primary screen (AID 602277;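 active = inhibition of the reporter signal at or above 50%; inactive = inhibition below 50%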). To be noted: HEK293-TLR3 RL24 IRF3 luciferase reporter, at 10 µM, stronger effect = higher value.

Chain of Voltage-gated potassium channel subunit beta-2 (Rattus norvegicus) (P62483 whole entry, looked up): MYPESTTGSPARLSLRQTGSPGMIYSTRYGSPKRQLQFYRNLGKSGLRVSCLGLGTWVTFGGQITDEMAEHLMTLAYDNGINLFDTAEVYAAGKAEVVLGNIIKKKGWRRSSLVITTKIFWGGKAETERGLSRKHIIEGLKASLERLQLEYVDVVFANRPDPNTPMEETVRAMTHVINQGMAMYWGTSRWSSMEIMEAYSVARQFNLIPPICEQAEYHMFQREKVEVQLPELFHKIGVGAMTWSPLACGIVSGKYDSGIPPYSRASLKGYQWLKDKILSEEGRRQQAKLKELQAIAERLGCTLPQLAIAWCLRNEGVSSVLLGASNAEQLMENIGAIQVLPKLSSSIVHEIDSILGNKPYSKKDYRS
Chain of Alpha-2C adrenergic receptor (Homo sapiens) (P18825 whole entry, looked up): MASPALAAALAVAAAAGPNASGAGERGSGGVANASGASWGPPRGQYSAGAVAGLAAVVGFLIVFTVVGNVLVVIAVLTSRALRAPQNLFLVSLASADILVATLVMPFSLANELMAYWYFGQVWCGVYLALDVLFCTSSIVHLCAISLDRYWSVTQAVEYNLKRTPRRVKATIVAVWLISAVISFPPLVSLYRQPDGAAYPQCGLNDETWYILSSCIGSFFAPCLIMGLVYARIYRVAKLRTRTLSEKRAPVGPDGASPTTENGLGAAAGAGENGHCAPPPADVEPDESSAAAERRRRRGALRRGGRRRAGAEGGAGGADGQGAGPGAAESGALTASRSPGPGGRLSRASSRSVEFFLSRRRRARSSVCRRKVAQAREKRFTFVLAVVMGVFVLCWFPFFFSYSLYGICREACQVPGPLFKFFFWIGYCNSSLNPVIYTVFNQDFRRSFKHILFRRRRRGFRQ

The term inhibition denotes the change of the read-out against control, counted positive when it falls. As to `COc1ccc(CNCC(=O)Nc2cc(C)nn2-c2nc(C)cc(C)n2)cc1OC`, the cell count in experiment [1] turned out to be 431. For the same compound, the inhibition in experiment [1] was 6.7% (inactive); in experiment [3], -481% (inactive); in experiment [7] it was 21.1% (inactive); in experiment [8], 32.1% (inactive). In experiment [2], the inhibition of aggregation is -0.4% (inactive). Also, the nuclei count stood at 104% in experiment [2] and 152% in experiment [3]. In experiment [4], the fluorescence slope is -0.497 (inactive). Moreover, the NADPH fluorescence slope in experiment [5] was -2.4e-05 (inactive). In experiment [6], the slope was 0.00701 (inactive).
For the compound `O=S(=O)(c1cc(Cl)ccc1Br)N1CCOCC1`, the cell count in experiment [1] worked out at 450. Moreover, the inhibition in experiment [1] is 10.6% (inactive); in experiment [3] it was -192% (inactive); in experiment [7], 6.91% (inactive); in experiment [8], 35.8% (inactive). Besides, the inhibition of aggregation in experiment [2] is -0.6% (inactive). In addition, the nuclei count was determined as 90.7% in experiment [2] and 133% in experiment [3]. The fluorescence slope in experiment [4] is -0.431 (inactive). The NADPH fluorescence slope in experiment [5] was -7.3e-05 (inactive). For the same compound, the slope in experiment [6] is 0.00323 (inactive).
For `CCOC(=O)Cn1nnc(-c2ccc(SC)cc2)n1`, the cell count in experiment [1] amounted to 729. In addition, the inhibition is -6.9% (inactive) in experiment [1], -69.2% (inactive) in experiment [3], 11.7% (inactive) in experiment [7] and 16.7% (inactive) in experiment [8]. The inhibition of aggregation in experiment [2] is -11.1% (inactive). The nuclei count in experiment [2] was found to be 102%; in experiment [3] it was 116%. The fluorescence slope in experiment [4] was -0.329 (inactive). Besides, in experiment [5], the NADPH fluorescence slope was -6.5e-05 (inactive). Moreover, the slope in experiment [6] is 0.00483 (inactive).
Consider `N#CCCn1ccc(NC(=O)c2ccc(Cl)cc2)n1`, for which the cell count in experiment [1] was 444. Besides, the inhibition was -6.3% (inactive) in experiment [1], -23% (inactive) in experiment [3], -18.1% (inactive) in experiment [7] and -11.6% (inactive) in experiment [8]. The inhibition of aggregation in experiment [2] is 13.4% (inactive). Further, the nuclei count in experiment [2] came to 100%; in experiment [3], 131%. For the same compound, in experiment [4], the fluorescence slope is -0.477 (inactive). Moreover, the NADPH fluorescence slope in experiment [5] was -6.3e-05 (inactive). The slope in experiment [6] was 0.00607 (inactive).
In the case of `Cn1c(C(=O)NCCN2CCN(c3ccccc3F)CC2)cc2c(=O)n(C)c3ccccc3c21`, the cell count in experiment [1] was 1100. Also, the inhibition in experiment [1] was 11% (inactive); in experiment [3], -30.2% (inactive); in experiment [7], 4.48% (inactive); in experiment [8], 16% (inactive). Further, the inhibition of aggregation in experiment [2] is 12.6% (inactive). The nuclei count in experiment [2] came out at 119%; in experiment [3], 112%. Further, the fluorescence slope in experiment [4] was -0.571 (inactive). In experiment [5], the NADPH fluorescence slope was -2.1e-05 (inactive). Further, the slope in experiment [6] is 0.00598 (inactive).
As for `O=C(COC(=O)CCC1CCCC1)Nc1ccc(Cl)cn1`, in experiment [1], the cell count worked out at 429. In addition, the inhibition is -4.8% (inactive) in experiment [1], -27.8% (inactive) in experiment [3], -6.45% (inactive) in experiment [7] and 3.24% (inactive) in experiment [8]. For the same compound, the inhibition of aggregation in experiment [2] was -13.9% (inactive). For the same compound, the nuclei count is 115% in experiment [2] and 108% in experiment [3]. Moreover, the fluorescence slope in experiment [4] is -0.345 (inactive). Further, the NADPH fluorescence slope in experiment [5] is -5.6e-05 (inactive). For the same compound, the slope in experiment [6] is 0.00786 (inactive).
As to `CCOC(=O)C(C(C)=O)c1nc(C)nc2c1nnn2Cc1ccccc1Cl` (centres undefined), the cell count in experiment [1] was found to be 479. Moreover, the inhibition in experiment [1] was 8.5% (inactive); in experiment [3] it was -10.3% (inactive); in experiment [7], -11.2% (inactive); in experiment [8], -19.4% (inactive). Besides, the inhibition of aggregation in experiment [2] was -6% (inactive). In addition, the nuclei count in experiment [2] was found to be 96.1%; in experiment [3] it was 106%. Further, the fluorescence slope in experiment [4] is -0.356 (inactive). In addition, in experiment [5], the NADPH fluorescence slope was -5.3e-05 (inactive). Besides, the slope in experiment [6] was 0.00379 (inactive).
As to `COc1ccc(C(c2nnnn2C2CCCC2)N2CCC(C)CC2)c(OC)c1` (centres undefined), the cell count in experiment [1] amounted to 584. For the same compound, the inhibition is -7.1% (inactive) in experiment [1], -5.7% (inactive) in experiment [3], 2.52% (inactive) in experiment [7] and 3.27% (inactive) in experiment [8]. In addition, the inhibition of aggregation in experiment [2] is -6.5% (inactive). For the same compound, the nuclei count in experiment [2] amounted to 102%; in experiment [3] it was 109%. Also, in experiment [4], the fluorescence slope is -0.571 (inactive). Moreover, in experiment [5], the NADPH fluorescence slope was 1.2e-05 (inactive). The slope in experiment [6] is 0.005 (inactive).
As to `CCOC(=O)c1ccc(NS(=O)(=O)c2ccc3c(c2)CCCN3C(C)=O)cc1`, the cell count in experiment [1] was determined as 684. Also, the inhibition was 0.7% (inactive) in experiment [1], -93.7% (inactive) in experiment [3], 1.89% (inactive) in experiment [7] and 6.65% (inactive) in experiment [8]. Moreover, the inhibition of aggregation in experiment [2] was 9.2% (inactive). For the same compound, the nuclei count in experiment [2] was found to be 99%; in experiment [3] it was 125%. Further, the fluorescence slope in experiment [4] was -0.543 (inactive). The NADPH fluorescence slope in experiment [5] was 8.9e-06 (inactive). Moreover, in experiment [6], the slope was 0.00506 (inactive).
`CCCN(Cc1cc2ccc(C)cc2[nH]c1=O)C(=O)c1cccnc1`: in experiment [1], the cell count was 779. For the same compound, the inhibition in experiment [1] was 2.6% (inactive); in experiment [3], -5.8% (inactive); in experiment [7], 11.3% (inactive); in experiment [8], 27.1% (inactive). Moreover, the inhibition of aggregation in experiment [2] was -34.8% (inactive). Moreover, the nuclei count in experiment [2] is 104%; in experiment [3], 109%. Further, the fluorescence slope in experiment [4] was -0.46 (inactive). The NADPH fluorescence slope in experiment [5] is 1.6e-05 (inactive). Further, the slope in experiment [6] is 0.00624 (inactive).
In the case of `O=S(=O)(NCC(c1cccnc1)N1CCN(c2ccccc2)CC1)c1cc(F)ccc1F` (centres undefined), in experiment [1], the cell count is 524. The inhibition is -6.2% (inactive) in experiment [1], -75.8% (inactive) in experiment [3], 21.7% (inactive) in experiment [7] and 20.8% (inactive) in experiment [8]. The inhibition of aggregation in experiment [2] is 9% (inactive). For the same compound, the nuclei count in experiment [2] turned out to be 51.3%; in experiment [3], 115%. Besides, the fluorescence slope in experiment [4] is -0.508 (inactive). Moreover, the NADPH fluorescence slope in experiment [5] is 5.2e-05 (inactive). Moreover, the slope in experiment [6] is 0.00657 (inactive).
Take `COc1cccc(C2CC(c3ccc(F)cc3)Nc3nc(N)nn32)c1` (centres undefined): in experiment [1], the cell count came to 605. Moreover, the inhibition was -6.5% (inactive) in experiment [1], -6.1% (inactive) in experiment [3], -17.7% (inactive) in experiment [7] and 16.2% (inactive) in experiment [8]. Also, the inhibition of aggregation in experiment [2] was 1.4% (inactive). Besides, the nuclei count came to 105% in experiment [2] and 117% in experiment [3]. For the same compound, in experiment [4], the fluorescence slope is -0.501 (inactive). Also, the NADPH fluorescence slope in experiment [5] was 2.1e-05 (inactive). In addition, the slope in experiment [6] was 0.00747 (inactive).
As for `O=C(c1ccc(COc2c(F)c(F)c(F)c(F)c2F)o1)N1CCOCC1`, in experiment [1], the cell count is 701. For the same compound, the inhibition is 2.8% (inactive) in experiment [1], -25% (inactive) in experiment [3], 10.5% (inactive) in experiment [7] and 33.9% (inactive) in experiment [8]. In experiment [2], the inhibition of aggregation is 26.7% (inactive). For the same compound, the nuclei count in experiment [2] worked out at 79.8%; in experiment [3], 105%. The fluorescence slope in experiment [4] was -0.58 (inactive). Further, the NADPH fluorescence slope in experiment [5] is -3.8e-05 (inactive). The slope in experiment [6] is 0.0055 (inactive).
On to `CCOC(=O)CN(C(=O)CSc1nnc(-c2ccncc2)n1CCCN(C)C)c1ccccc1`, for which the cell count in experiment [1] stood at 570. Also, the inhibition was -11.3% (inactive) in experiment [1], -14.2% (inactive) in experiment [3], 14.2% (inactive) in experiment [7] and 30.4% (inactive) in experiment [8]. Also, in experiment [2], the inhibition of aggregation was 12.2% (inactive). The nuclei count in experiment [2] came to 89.1%; in experiment [3] it was 92.8%. For the same compound, in experiment [4], the fluorescence slope is -0.615 (inactive). For the same compound, the NADPH fluorescence slope in experiment [5] is -1.7e-05 (inactive). The slope in experiment [6] was 0.00606 (inactive).
